Measured values published in PubChem BioAssay (NCATS).
Results filed as inconclusive are left out. Where a call stands in place of a potency, no number is given. Active and inactive are the calls of the source. The call rests on the fitted dose curve; in most records, active means well fitted inhibition curve with a large enough effect; inconclusive means small, poorly fitted or top-dose-only effect; inactive means no such curve, though single readings can be large or run the other way.

Legend:
[1] = tested on: Zika virus NS2B-NS3 protease (unlinked complex); assay: Primary screen GU Rhodamine qHTS for Zika virus inhibitors: Unlinked NS2B-NS3 protease assay (AID 1347159); further: nearly all actives have a fitted effect of over 60% in size
Procedure, shortened: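 In dose–response format, inhibition of unlinked protease (25 nM) was measured with 1.5 microM bis-peptide Rhodamine110 substrate. Aprotinin served as the intraplate control.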

[2] = tested on: Zika virus NS2B-NS3 protease (linked construct); assay: Primary screen NINDS Rhodamine qHTS for Zika virus inhibitors (AID 1347160); further: nearly all actives have a fitted effect of over 55% in size
Procedure, shortened: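 Each compound, titrated, sat 15 min with 25 nM linked protease before 1.5 microM Rhodamine110 substrate went in. Fluorescence gain over the next 15 min, in pH 8.0 Tris with Tween 20, gave Hill-fitted curves.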

Compound	Potency [1]	Potency [2]
CC(=O)OC[C@@]12[C@@H](OC(C)=O)C[C@@H](C)[C@](C)([C@@H]3C[C@H]4C=CO[C@H]4O3)[C@H]1CCC[C@]21CO1	inactive	inactive
CN1C(=O)N[C@@H](Cc2c[nH]c3c(Cl)cccc23)C1=O	inactive	inactive
NC(=O)[C@H]1CCCCc2c1[nH]c1ccc(Cl)cc21	inactive	inactive
CCC(CCO[C@@H]1O[C@H](CO[C@H]2OC[C@](O)(CO)[C@H]2O)[C@@H](O)[C@H](O)[C@H]1O)C(C)(C)O (some centres not stated)	inactive	inactive
CC(C)(OC1OC(CO)C(O)C(O)C1O)C1CCC(O)(CO)C2CC(O)C(C)(O)C2C1 (configuration not stated)	inactive	inactive
COc1cc2c(cc1O)C1(OC)Cc3ccc4c(c3C1N(C)CC2)OCO4 (configuration not stated)	inactive	inactive
